Rows were chosen to be rich in hits. Some 2.9% of all compounds tested hit in one or more screens of this group.
Pol beta inh: qHTS Assay for Inhibitors of DNA Polymerase Beta | P06746 | Pol beta primer extension/strand displacement, fluorescence kinetic | Potency, µM (titrated, usually from 114 µM), hits mostly inhibitors | 1.3% of 340,000 active
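Pol beta (10 nM) and compounds were preincubated 15 min at room temperature, then 50 nM substrate (final) started primer extension/strand displacement. Reads were taken at 0 and 10 min; concentration-response data were fitted to a four-parameter Hill equation.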
Pol iota inh: qHTS for Inhibitors of Polymerase Iota; Potency, µM (doses to about 115 µM), actives largely listed as inhibitors; Pol iota fluorescent replication assay, 10 min; 1% of 390,000 active
Target sequence (Q9UNA4 whole entry, looked up): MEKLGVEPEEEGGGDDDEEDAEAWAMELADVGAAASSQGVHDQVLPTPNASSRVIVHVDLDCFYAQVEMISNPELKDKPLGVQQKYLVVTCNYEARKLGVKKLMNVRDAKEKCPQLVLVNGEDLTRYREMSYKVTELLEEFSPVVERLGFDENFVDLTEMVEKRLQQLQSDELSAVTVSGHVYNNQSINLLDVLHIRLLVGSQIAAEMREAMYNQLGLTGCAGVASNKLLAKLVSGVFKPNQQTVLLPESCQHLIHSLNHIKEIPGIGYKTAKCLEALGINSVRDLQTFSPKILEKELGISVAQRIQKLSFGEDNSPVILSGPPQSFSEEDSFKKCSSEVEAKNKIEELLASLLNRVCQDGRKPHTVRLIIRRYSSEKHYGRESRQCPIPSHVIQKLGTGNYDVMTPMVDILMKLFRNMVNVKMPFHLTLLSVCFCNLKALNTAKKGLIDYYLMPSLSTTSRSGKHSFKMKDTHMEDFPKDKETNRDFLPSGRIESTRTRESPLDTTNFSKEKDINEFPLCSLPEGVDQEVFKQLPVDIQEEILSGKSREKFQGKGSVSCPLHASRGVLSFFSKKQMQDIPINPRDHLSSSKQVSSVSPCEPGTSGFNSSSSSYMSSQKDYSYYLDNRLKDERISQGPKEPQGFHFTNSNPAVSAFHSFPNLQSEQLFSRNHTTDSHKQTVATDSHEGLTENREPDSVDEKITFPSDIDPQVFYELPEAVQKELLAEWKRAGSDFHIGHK
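Pol iota at 10 nM preincubated 15 min with compounds at room temperature; reaction started with fluorescent substrate, 50 nM final. Fluorescence read kinetically at 0 and 10 min; buffer-only wells as negative control.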
POLH inh: qHTS for Inhibitors of Polymerase Eta | Potency, µM (titrated, usually from 114 µM), hits mostly inhibitors | 1.2% of 390,000 active | DNA polymerase eta (Homo sapiens), Q9Y253 | recombinant Pol eta, fluorescent DNA replication assay
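Fluorescent replication assay: 50 nM final substrate added after a 15 min room-temperature compound preincubation with 10 nM enzyme. Signal taken at 0 min and again at 10 min.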
Pol kappa inh: qHTS for Inhibitors of Polymerase Kappa; 0.53% of 400,000 active; purified Pol kappa, fluorescent DNA synthesis assay, 10 min; DNA polymerase kappa (Homo sapiens), Q9UBT6; Potency, µM (top dose mostly 107 µM), hits mostly inhibitors
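Activity was followed as the change in fluorescence between reads at 0 and 10 min after starting the reaction with 50 nM substrate. Beforehand, 10 nM polymerase had been preincubated with compound for 15 min at room temperature.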
PI5P4K alpha inh: qHTS for Inhibitors of phosphatidylinositol 5-phosphate 4-kinase (PI5P4K); Phosphatidylinositol 5-phosphate 4-kinase type-2 alpha (Homo sapiens), P48426; PI5P4Kalpha enzyme, ADP-Glo luminescence, 60 min; active compounds read low; max response, %; 1.2% of 330,000 active; AID 652105, 2013; active = max response of -50% or lower; inconclusive = between -30% and -50%; inactive = -30% or higher; also: value at the top dose of about 77 µM
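ADP-Glo luminescence end-point after a 60 min room-temperature kinase reaction. PI5P4Kalpha and substrate in HEPES pH 7.4 buffer with EGTA, 0.1% CHAPS and 5% DMSO; ATP at 5 microM final.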
12-LOX inh: Primary qHTS assay for inhibitors of human arachidonate 12S-lipoxygenase (ALOX12): Round 2; Potency, µM (titrated, usually from 108 µM), hits mostly inhibitors; Polyunsaturated fatty acid lipoxygenase ALOX12 (Homo sapiens), P18054; purified 12hLO, xylenol orange hydroperoxide absorbance; 1.1% of 580,000 active
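Purified human 12hLO (150 nM final) in 25 mM Hepes, 0.01% Triton X-100, pH 7.0 was preincubated 15 min at room temperature with compound. Then 40 uM arachidonic acid was added, 30 min. Hydroperoxide was read by Fe-XO absorbance ratio 573/405 nm.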
A number is an active result; . = inactive; ? = inconclusive; / = not tested or not shown. Unless noted, calls follow the shape of the dose curve; as a rule, active = well fitted inhibition curve with a large enough effect; inconclusive = small, poorly fitted or top-dose-only effect, or another doubt; inactive = no such curve, though single readings can be large or run the other way.

SMILES	Pol beta inh	Pol iota inh	POLH inh	Pol kappa inh	PI5P4K alpha inh	12-LOX inh
CC(C)N(C)S(=O)(=O)c1ccc(NC(=O)c2cc3ccccc3oc2=O)cc1	/	/	/	/	/	.
CC(C)Oc1ccc(C(CCNCc2ccc(O)cc2)c2ccccc2)cc1 (centres undefined)	.	.	.	.	.	40µM
FC(F)Sc1nc2ccccc2s1	/	/	/	/	/	.
COc1cccc(NS(=O)(=O)c2cc3c(cc2C)N(C(C)=O)CCO3)c1	.	.	.	.	.	.
O=C1CCc2c(Cl)cc(Cl)c(O)c21	/	/	/	/	/	5.6µM
CCOc1ccc(C(=O)NC(=S)Nc2ccccc2N2CCC(C)CC2)cc1[N+](=O)[O-]	.	.	.	.	.	35.5µM
CN(C)C1(CNC(=O)COc2ccc3ccc(=O)oc3c2)CCCCC1	/	/	/	/	/	.
N#CC1(Br)C(=N)c2ccccc2CC12CCCCC2 (centres undefined)	/	/	/	/	/	0.562µM
Fc1ccc(CNC(=S)NCc2ccc(F)cc2)cc1	.	.	.	.	.	?
O=[N+]([O-])c1cc(CN2CCN(c3cccc(C(F)(F)F)c3)CC2)c2cccnc2c1O	18µM	.	.	.	-68	?
COc1cc(NS(=O)(=O)c2cccc(Cl)c2C)cc2sc(NC(=O)c3ccccc3)nc12	/	/	/	/	/	.
CC12CCC(C/C1=N\O)C2(C)CBr (centres undefined)	/	/	/	/	/	.
CC(=O)Sc1nc(-c2ccccc2)[nH]c1S(=O)(=O)c1ccc(C)cc1	.	.	.	.	-81	/
CNc1nc(-c2ccc(N(C)S(C)(=O)=O)cc2)cs1	/	/	/	/	/	.
Cc1cccc(-n2nc3c(c2NC(=O)CCCl)CSC3)c1	.	.	.	.	.	.
C/C(=N/NC(=O)C(C)C)c1cc(C)c(C)cc1C	/	/	/	/	/	.
CS(=O)(=O)N1CCC(C(=O)NCc2ccco2)CC1	.	50.1µM	?	.	/	.
COc1ccc(N/C=C2\C(=O)CCc3c2oc2cc(Cl)c(O)c(Cl)c32)cc1	?	.	?	.	?	6.3µM
COc1ccc2[nH]c(=O)c(-c3nnn(-c4ccccc4)n3)cc2c1	.	.	.	.	.	.
O=C(N/N=C/c1cccnc1)c1cc(-c2ccccc2OCc2ccccc2)n[nH]1	79µM	.	.	.	.	.
O=C(Nc1ccccc1-c1ccccc1)C1CCCCC1	.	89µM	.	.	.	.
O=C(CCN1C(=O)/C(=C/c2cccs2)SC1=S)Nc1ccc(C(=O)O)c(O)c1	?	.	40µM	.	-58	?
O=C1CC(c2ccccc2)N(Cc2ccncc2)CCCN(C(=O)C2CCC2)CCN1 (centres undefined)	/	/	/	/	/	.
Cc1ccc(F)c(NC(=O)c2nn(C)cc2Br)c1	/	/	/	/	/	.
CC(=O)Nc1ccc(S(=O)(=O)N(C)Cc2ccccc2)cc1	.	.	.	.	.	.
SMILES	Pol beta inh	Pol iota inh	POLH inh	Pol kappa inh	PI5P4K alpha inh	12-LOX inh
Cc1nn2c(=O)cc(COC(=O)c3cccc(NC(=O)CCc4ccccc4)c3)nc2s1	.	?	.	.	/	.
CCOC(=O)N1CCN(CC(=O)Nc2nc3ccccc3s2)CC1	.	.	.	.	.	.
Cc1ccccc1NC1=C/C(=N\S(=O)(=O)c2cccs2)c2ccccc2C1=O	.	3.2µM	11µM	.	.	.
O=C(NNc1cc(Br)c(O)c(Br)c1)c1ccccc1	.	22µM	.	?	-91	?
CCC[C@H]1[C@@H](NS(=O)(=O)c2ccc(C)cc2)CC[C@@]23CCCN2C(=O)CCC[C@@H]13	/	/	/	/	/	.
COc1cc(CNc2ccc3c(c2)CCC3)cc(OC)c1O	?	.	.	.	/	1.12µM
O=C(CSc1nc2ccc(Cl)cc2[nH]1)NCc1ccco1	.	.	.	.	.	.
C=CCn1c(SCC(=O)c2ccc(O)c(O)c2)nnc1-c1cccc(OC)c1	/	?	11.2µM	31.6µM	.	?
COc1ccc(S(=O)(=O)NNc2nc(C)cc(C)n2)cc1Br	/	.	.	.	.	32µM
COc1ccc(CNC(=O)c2cc(=O)c(OCc3ccccc3F)co2)cc1	/	/	/	/	/	.
NS(=O)(=O)c1ccc(NS(=O)(=O)c2ccc(NC(=S)Nc3ccccc3)cc2)cc1	.	.	.	.	.	.
CCOC(=O)NN=C1c2ccccc2-c2ccccc21	.	.	.	.	.	.
COc1cc2oc(=O)ccc2c(OC)c1CC(O)C(C)(C)O (centres undefined)	.	.	.	.	.	.
Cc1ccc(-c2cc(C(=O)Nc3cccc(C#N)c3)c3ccccc3n2)o1	/	/	/	/	/	7.1µM
CNC(=S)N/N=C/c1cn(CCOc2cccc(OC)c2)c2ccccc12	.	.	.	.	.	35µM
CC(C)(C)NC(=O)C(c1cc2ccccc2o1)n1c(=O)c(-c2ccco2)nc2ccccc21 (centres undefined)	/	/	/	/	-58.4	?
O=C(O)C1=C[C@@H](c2ccc(Br)cc2)C[C@@H](OCCCCO)O1	/	.	.	.	.	?
CC1=NN(c2cccc(F)c2)C(=O)/C1=C/c1ccc(N(C)C)cc1	.	.	.	.	.	.
Cc1cc(C)n2nc(SCN3C(=O)c4ccccc4C3=O)nc2n1	45µM	?	.	.	/	.
COc1cccc(NC(=O)Cn2nnc(-c3nc(-c4ccccc4)no3)c2N)c1	18µM	89µM	.	.	/	.
CCCC(CCC(=O)Nc1cc([N+](=O)[O-])ccc1O)C(=O)O (centres undefined)	22µM	.	.	.	.	.
CN(C)c1ccc(C(=O)N2CCCC(n3cc(-c4nc(-c5ccccc5)no4)nn3)C2)cc1 (centres undefined)	/	/	/	/	/	.
CC1(C(=O)O)CCC(C(=O)NC2CCCCC2)C1(C)C (centres undefined)	89µM	.	.	.	/	.
COc1ccc(-c2nc3ccccc3s2)cc1NC(=O)c1cccc(F)c1	13µM	?	.	.	/	.
O=C(Cc1ccc2c(c1)OCCCO2)NC1CCCc2c1[nH]c1ccccc21 (centres undefined)	/	/	/	/	/	50µM
SMILES	Pol beta inh	Pol iota inh	POLH inh	Pol kappa inh	PI5P4K alpha inh	12-LOX inh
Cc1ccccc1NC(=O)CCn1nc(C)c(S(=O)(=O)N2CCCCC2)c1C	/	/	/	/	/	.
Fc1cccc(-c2cnc([C@@H]3COCCN3Cc3ccc(Cl)cc3)[nH]2)c1	/	/	/	/	/	.
COc1cc(CNCc2ccco2)ccc1OCc1ccccc1	.	.	.	.	/	.
c1ccc2c(-c3cncc4ccccc34)cncc2c1	/	.	.	.	-73	.
COc1ccc(NC(=O)c2cc3c(s2)CCC3)cc1S(=O)(=O)N1CCOCC1	?	35µM	?	?	?	.
COc1cc(/C=C2\SC(=Nc3ccccc3)NC2=O)cc(Cl)c1O	56µM	.	?	.	-104	?
O=C(O)CCCC(=O)Nc1ccc(Cl)c(Cl)c1	.	.	.	.	.	.
O=C(O)c1ccc(COc2cccc(Cl)c2)cc1	/	/	/	/	/	.
O=C(NC(=S)Nc1ccccc1N1CCOCC1)c1ccc(Br)cc1	.	.	.	.	.	35.5µM
O=C(O)c1c(-c2ccccc2)oc2ccc(O)cc12	.	.	?	.	.	.
COc1cc(C(C)=O)ccc1OCC(O)CN1CCN(c2ccc(C)cc2C)CC1 (centres undefined)	.	.	.	.	.	.

Source: PubChem BioAssay
